UDG counterscr: blocks uracil-DNA glycosylase in AID counter-screen. FRET deamination/UDG coupled assay, UDG read, 4 h. Potency, µM (titrated, usually from 115 µM), for the others: at the highest dose activity change, negative = inhibition, hits mostly inhibitors. actives 0.14% (n = 91,000); note: potency is the fitted concentration of half-maximal effect; % is set by controls: 0 for no effect and ±100 for the full control effect; nearly all actives have a fitted effect of over 65% in size
DRV1 agonist: activates human resolvin D1 receptor GPR32. CHO-K1 GPR32 beta-arrestin PathHunter luminescence, 90 min; zero percent set by DMSO-only wells. activation, % at 76.9 µM. actives 2.5% (n = 48,000). AID 1346428;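 active = activation of at least 60% and not above a set upper limit, about 1 call in 100 departs from these limits; inconclusive = activation of 40% to 60%, or above that upper limit; inactive = activation under 40%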; note: 0% is about no effect
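Agonism was scored as beta-arrestin recruitment to ProLink-fused GPR32 in stably transfected CHO-K1 cells, giving a chemiluminescent beta-Gal signal; compounds were incubated 90 min at 37 °C.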
AID inhibitor: activation induced cytidine deaminase inhibition. Q9GZX7. AID deamination FRET fluorescence, UDG-coupled, 4 h. Potency, µM (titrated, usually from 115 µM), most hits filed as inhibitors. actives 0.32% (n = 91,000). AID 1347428; note: potency is the fitted concentration of half-maximal effect; % is set by controls: 0 for no effect and ±100 for the full control effect; nearly all actives have a fitted effect of over 25% in size
Target sequence (Q9GZX7 whole entry, looked up): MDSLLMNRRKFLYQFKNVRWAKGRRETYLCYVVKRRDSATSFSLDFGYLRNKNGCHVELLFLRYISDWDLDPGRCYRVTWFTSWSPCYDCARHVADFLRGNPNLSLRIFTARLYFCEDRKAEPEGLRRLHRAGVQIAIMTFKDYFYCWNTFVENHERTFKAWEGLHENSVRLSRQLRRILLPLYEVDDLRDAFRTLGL
An asterisk follows results filed as active; [ ] = dose if it differs, or a comment. The sample as a whole holds a higher share of hits than the screen did. Unless noted, calls come from the whole dose curve; as a rule, active = well fitted curve in the direction sought with a large enough effect; inconclusive = small, poorly fitted or top-dose-only effect, or another doubt; inactive = no such curve, though single readings can be large; an effect the other way counts as inactive or inconclusive.

Screening CCOc1ccc(CCNc2ncnc3onc(C)c23)cc1OCC returned UDG counterscr -9%, DRV1 agonist 64* and AID inhibitor inactive.
For CC(=O)Nc1ccc(NC(=O)C(NS(=O)(=O)c2ccc(Br)s2)c2ccccc2)cc1 (configuration not stated) the results were UDG counterscr -8%[57.5 µM], DRV1 agonist -8 and AID inhibitor inactive.
COc1ccc(S(=O)(=O)Oc2ccc3oc(=O)c(-c4ccc(OC)c(OC)c4)c(C)c3c2)cc1 was read as UDG counterscr -3% and AID inhibitor inactive.
`CCn1cc(S(=O)(=O)c2ccc(OC)cc2)c(=O)c2cc(F)c(N3CCC(C)CC3)cc21` gave UDG counterscr -26%, DRV1 agonist -7 and AID inhibitor 18µM*.
`Cc1cc(C)cc(Nc2ncnc3sc4c(c23)CCCC4)c1` gave UDG counterscr -11%, DRV1 agonist -6 and AID inhibitor inactive.
`CC(C)C(C)NC(=O)COc1ccc(-n2cnnn2)cc1` (configuration not stated) gave UDG counterscr -1% and AID inhibitor inactive.
Cc1cccc(N(CC(=O)N(C)Cc2ccccc2)S(=O)(=O)c2ccccc2)c1C was read as UDG counterscr -10%, DRV1 agonist 22 and AID inhibitor 35µM*.
For O=C(Nc1ccc(Br)cc1)c1cccc(C(=O)Nc2ccc(Br)cc2)c1 the results were UDG counterscr -8%[57.5 µM], DRV1 agonist 71* and AID inhibitor inactive.
For c1ccc2c(c1)ncc1nncn12 the results were UDG counterscr -8%, DRV1 agonist 0 and AID inhibitor inactive.
`CCN(Cc1ccccc1)C(=O)/C=C/c1ccc(-c2ccccc2)s1` gave UDG counterscr -5% and AID inhibitor inactive.
For COc1ccc(N2CCN(CCCNC(=O)c3c(C)nn(-c4ccc(F)cc4)c3-n3cccc3)CC2)cc1 the results were UDG counterscr -10%, DRV1 agonist 63* and AID inhibitor inconclusive.
For CCc1ccc(/C=C(\C#N)C(=O)Nc2sc(C(=O)N(C)C)c(C)c2C#N)s1 the results were UDG counterscr 6% and AID inhibitor inactive.
C=C(Br)COc1ccccc1C(N)=O was read as UDG counterscr 1% and AID inhibitor inactive.
Cc1ccc(C(=O)NCCc2nc3cc(NC(=O)C4CCCCC4)ccc3n2C)cc1F was read as UDG counterscr 2% and AID inhibitor inactive.
N[C@@H](Cc1ccccc1)c1nnc(SCc2ccc(Br)cc2)o1 was read as UDG counterscr -10% and AID inhibitor inactive.
For Cc1ccc(C(=O)NCC(c2cccs2)S(=O)(=O)c2cccs2)cc1C (configuration not stated) the results were UDG counterscr inconclusive, DRV1 agonist 14 and AID inhibitor inconclusive.
Screening COc1cc(NC(=O)c2c(C)nn(-c3ccc(F)cc3)c2-n2cccc2)cc(OC)c1 returned UDG counterscr 2%, DRV1 agonist 103* and AID inhibitor inactive.
`CC(=O)N/N=C/c1ccc([N+](=O)[O-])o1` gave DRV1 agonist 68*.
Screening Cc1ccc(C23CC4CC(CC(C(=O)NC(C)(C)CO)(C4)C2)C3)cc1 returned UDG counterscr 2% and AID inhibitor inactive.
Screening O=C(NCCc1csc(-c2ccc(F)cc2)n1)c1cccc(F)c1 returned UDG counterscr -12%, DRV1 agonist 66* and AID inhibitor inactive.
`Cc1cccc(N2CCN(C(=O)c3cn(CC(C)C)c(=O)c4c3c3ccccc3n4C)CC2)c1C` gave UDG counterscr inconclusive, DRV1 agonist -16 and AID inhibitor inconclusive.
For COc1cc(NC(=O)C(=O)NC(C)CCc2ccccc2)ccc1N1CCCCS1(=O)=O (configuration not stated) the results were UDG counterscr -1% and AID inhibitor inactive.
CC(C)=CCC1C(=O)N(c2ccccc2)N(c2ccccc2)C1=O was read as DRV1 agonist -33.
Screening CC(=O)N1c2ccc(S(=O)(=O)NCC3CCC(C(=O)Nc4ccc(C)cc4)CC3)cc2CC1C (configuration not stated) returned UDG counterscr 1%, DRV1 agonist 2 and AID inhibitor inactive.
`Cc1cc(O)c(-c2ccnc3cc(-c4ccccc4)nn23)cc1Cl` gave UDG counterscr -11%, DRV1 agonist 90* and AID inhibitor inactive.
Screening O=C(/C=C/c1ccccc1)Nc1nc(-c2cccs2)ns1 returned UDG counterscr 4%[57.5 µM], DRV1 agonist 81* and AID inhibitor inactive.
`COc1ccc(-c2nsc(NC(=O)c3ccccc3Br)n2)cc1` gave UDG counterscr 6%[57.5 µM], DRV1 agonist 20 and AID inhibitor inactive.
